According to PubChem BioAssay (NCI):
This is part of a sample that, as a whole, favours compounds with a hit. Of some 83,000 tested, about 20% had one in any assay.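 Activity criterion: percent growth below 10, measured after cells in 96-well plates were exposed to a single compound concentration for 48 hours.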 Unmarked numbers belong to inactive results. Activity calls are given as the source filed them.

Assays:
Experiment in all cases: NCI-60 one-dose screen, 48 h (100 = growth as untreated, 0 = no growth, -100 = all killed)
Details in all cases: 10 µM unless noted
[1] = system: NCI-H23 lung
[2] = system: NCI-H226 lung
[3] = system: NCI-H322M lung
[4] = system: HOP-62 NSCLC
[5] = system: NCI-H460 lung
[6] = system: NCI-H522 lung
[7] = system: 786-0 renal
[8] = system: COLO 205 colon
[9] = system: DU-145 prostate
[10] = system: K-562 leukemia
[11] = system: MALME-3M melanoma
[12] = system: MDA-MB-231 breast
[13] = system: RXF 393 renal
[14] = system: SF-268 CNS
[15] = system: SF-295 CNS
[16] = system: SF-539 CNS
[17] = system: UACC-257 melanoma
[18] = system: M14 melanoma
[19] = system: HCT-15 colon

| SMILES | growth [1] | growth [2] | growth [3] | growth [4] | growth [5] | growth [6] | growth [7] | growth [8] | growth [9] | growth [10] | growth [11] | growth [12] | growth [13] | growth [14] | growth [15] | growth [16] | growth [17] | growth [18] | growth [19] |
| --- | --- | --- | --- | --- | --- | --- | --- | --- | --- | --- | --- | --- | --- | --- | --- | --- | --- | --- | --- |
| CCN(CC)CCNc1ccc(Cl)cc1Cl | 101% | 108% | 94.9% | 95.8% | 107% | 98.5% | 104% | 108% | 107% | 104% | 106% | 118% | 103% | 101% | 109% | 111% | 95% | 102% | 107% |
| ClC1=C(Cl)C(Cl)=C(Cl)C1=Cc1ccc(Cl)cc1 | 33.1% | 87.7% | 107% | 47.4% | -63.4% (active) | 27.5% | -43% (active) | 13.5% | -75.4% (active) | -0.422% (active) | -2.75% (active) | 14.3% | 20.5% | -69.3% (active) | 34.2% | 91.2% |  | -47.6% (active) | 66.5% |
| COc1ccc(-c2nn(-c3cccc(Cl)c3)cc2C2CC(c3ccccc3)=NN2C(C)=O)cc1 (stereo not drawn) | 84.2% | 37.9% | 76.8% | -18.1% (active) | 39.6% | 60.9% | 72.2% | 81.6% | 72.2% | 96.1% | 46.8% | 72.9% | 54.4% | 66.9% |  | 50.6% | 86.2% |  | 86% |
| C=CCCCCCCCCC(=O)[O][Sn]([CH2]CCC)([CH2]CCC)[CH2]CCC | -86.2% (active) | -52.7% (active) | -88.7% (active) | -94.7% (active) | -83.3% (active) | -53% (active) | -96% (active) | -86% (active) | -95.2% (active) | -16.8% (active) | -79.8% (active) | -81.7% (active) | -97.3% (active) | -97.3% (active) | -85.4% (active) | -84.1% (active) |  | -91.1% (active) | -73.3% (active) |
| CC(C)(C)c1cc(O)c(O)c(C(C)(C)C)c1 | 48.4% | 75.6% | 63.5% | 64.7% | 14.7% | 0.232% (active) | 52.2% | 64.9% | 68.7% | 3.38% (active) | 67% | 61.1% | 65% | 53.2% |  | 40.6% | 80.5% | 51.9% | 26.7% |
| COc1ccc(-c2csc(NC(=O)c3cc(OC)c(OC)c(OC)c3)n2)cc1 | 114% | 94.1% | 99.1% | 91.2% | 103% | 107% | 102% | 105% | 112% | 113% | 96.2% | 109% | 87.9% | 102% | 91.9% | 112% | 98.5% | 116% | 107% |
| N#CCCN(CCO)c1ccccc1 | 104% | 94.6% | 93.7% | 95% | 105% | 80.6% | 96.2% | 104% | 116% | 98.3% | 96.8% | 106% | 105% | 111% |  | 104% | 99.8% | 102% | 102% |
| Nc1cc(Cl)c(S(N)(=O)=O)cc1S(N)(=O)=O | 87.1% | 92.8% | 87.9% | 111% | 106% | 68.8% | 100% | 109% | 121% | 104% | 84.5% | 113% |  | 113% | 111% | 88.1% |  | 108% | 97.9% |
| Cc1cc(NC(=O)Nc2cccc3ccccc23)no1 | 92.9% | 108% | 105% | 103% | 101% | 91% | 96.4% | 154% | 118% | 92.4% | 101% | 112% | 99.6% | 108% | 103% | 97.2% | 105% | 107% | 95.2% |
